# Measurements published in the supplement of paper PMC6555819.
# Key:
# Assay in all cases: PBM binding z-score (relative to random genomic background probes); higher = stronger binding; sequences stand for … in GC…GCGATTGACAGCGTAGAATGAAGG
# [1] = test system: FXR:RXRa (NR concentration 270 nM, RXRa partner concentration 90 nM)
# Method in brief: (§1)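 Ligand-free nuclear receptor dimers were applied to custom Agilent 4×180K protein-binding microarrays whose double-stranded probes carried direct-repeat seeds, single-nucleotide variants, half-site ablations and random human genomic background sequences in 34-nt variable regions. Incubation lasted 1 h. Binding z-scores were computed against the random background probes from regression-normalized fluorescence.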
# [2] = test system: LXRa:RXRa (NR concentration 270 nM, RXRa partner concentration 90 nM)
# Method in brief: as §1
# [3] = test system: LXRa homodimer (NR concentration 270 nM)
# Method in brief: as §1
# [4] = test system: LXRb:RXRa (NR concentration 270 nM, RXRa partner concentration 90 nM)
# Method in brief: as §1
# [5] = test system: LXRb homodimer (NR concentration 270 nM)
# Method in brief: as §1
# [6] = test system: PPARa:RXRa (NR concentration 270 nM, RXRa partner concentration 90 nM)
# Method in brief: as §1
# [7] = test system: PPARg:RXRa (NR concentration 180 nM, RXRa partner concentration 90 nM)
# Method in brief: as §1
# [8] = test system: PPARg:RXRa 270nM:90nM, anti-RXR (NR concentration 270 nM, RXRa partner concentration 90 nM)
# Method in brief: as §1
# [9] = test system: PPARg:RXRa 30nM:10nM, anti-RXR (NR concentration 30 nM, RXRa partner concentration 10 nM)
# Method in brief: as §1
# [10] = test system: PPARg:RXRa 90nM:30nM, anti-RXR (NR concentration 90 nM, RXRa partner concentration 30 nM)
# Method in brief: as §1
Sequence,PBM binding z-score [1],PBM binding z-score [2],PBM binding z-score [3],PBM binding z-score [4],PBM binding z-score [5],PBM binding z-score [6],PBM binding z-score [7],PBM binding z-score [8],PBM binding z-score [9],PBM binding z-score [10]
CAAACTAGGTCACCGGAAGGTCAGAGTCCGCATG,5.32,4.74,2.63,4.09,0.598,5.96,9.65,7.46,5.57,7.33
TTAGACAGGTGAAGGTAACTCAGGTACGCAGTCG,0.437,1.75,-0.26,0.818,-0.0711,1.07,0.825,1.33,1.9,1.54
ATATGTAGGTTGCATCCGGGTCATTCAGGCTATG,1.21,1.43,0.122,1.29,-0.0904,2.76,1.97,1.68,0.362,1.36
CCGACTGGGGCAAGCTTACCATAACGCACAGCCA,-0.512,-0.683,-0.49,-0.277,-1.15,0.0607,0.938,0.116,-0.5,-0.274
TAGGCTAGGTCATGCGGGCCAGTATAGTGTCGGC,3.97,2.69,0.422,1.26,0.000142,3.1,2.29,2.28,0.305,1.33
ACAGACAGGTGAGTGAATGTAACTCAGCTGGACG,-0.0424,-0.166,-0.418,-0.486,-0.454,0.0946,0.779,-0.286,-0.216,-0.145
TAGCCTAGGTCATTCAGGGGCCAGTGTAGAAAGC,4.78,3.98,0.7,3.06,1.08,3.66,1.53,2.43,0.00175,1.14
TCTTGTAGATCATGCAGGTTAAGAAAGCCTGAGT,0.492,0.415,-0.144,0.657,-0.00581,1.14,-0.222,1.51,2.51,2.08
TCTAGCGGGCCAGAGGGTCACTCAAGAGGTACGG,0.839,0.883,-0.748,1.08,-1.43,2.37,1.3,2.42,1.68,2.48
